High-throughput results deposited in PubChem by National Center for Advancing Translational Sciences (NCATS).
VACV mCherry inh: qHTS for Stage-Specific Inhibitors of Vaccinia Orthopoxvirus: mCherry Reporter Primary qHTS; Vaccinia virus mCherry reporter infection, fluorescence; 0.63% of 310,000 active; Potency, µM (highest dose often 36.5 µM), usual class: inhibitors; calls by dose curve; tested in A549 cells; further: nearly all actives have a fitted effect of over 35% in size
Marburg entry inh: qHTS for inhibitors of binding or entry into cells for Marburg Virus; Marburg virus pseudotyped entry inhibition, cell reporter; Potency, µM (series often up to 37.8 µM), most hits filed as inhibitors; 1.8% of 300,000 active; AID 540276, 2011; calls by dose curve; tested in HEK293 cells
HCV inhibitor: qHTS Assay for Inhibitors of Hepatitis C Virus (HCV); Huh7.5.1 HCVcc-Cre infection, luciferase reporter, 44 h; Potency, µM (series often up to 41.8 µM), hits mostly inhibitors; 3.4% of 340,000 active; active means well fitted inhibition curve with a large enough effect; inconclusive means small, poorly fitted or top-dose-only effect, or another doubt; inactive means no such curve, though single readings can be large or run the other way
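HCVcc-Cre virus at an moi near 0.5 was added right after compound to cells cultured 4 h from seeding (1,000 cells/well). Luciferase activity was determined 44 h later, 15 min after substrate addition at RT.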
HCMV inh: qHTS Assay for inhibitors of the human cytomegalovirus (HCMV) | activity change, negative = inhibition, % at 57.5 µM | HFF cells, HCMV-luciferase reporter, 72 h; active compounds read low | 4.5% of 410,000 active; in the data active means activity change below about -60%; inconclusive means no clear call, values can overlap the other calls; inactive means above about -39%
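Two compound doses tested in HFFs infected with HCMV-luciferase, MOI 1 PFU/cell, 72 h at 37C. Lysate luminescence read with OneGlo; data normalized against buffer-only and 10uM Salinomycin inhibitor controls.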
Vaccinia Venus: qHTS for Stage-Specific Inhibitors of Vaccinia Orthopoxvirus: Venus Reporter Primary qHTS. Vaccinia virus Venus reporter expression, fluorescence. Potency, µM (doses to about 36.5 µM), most hits filed as inhibitors. 0.46% of 330,000 active. AID 720580, 2013; calls by dose curve; tested in A549 cells; further: nearly all actives have a fitted effect of over 30% in size
LASV entry inh: qHTS for Inhibitors of binding or entry into cells for Lassa Virus; 1.2% of 300,000 active; Potency, µM (doses to about 37.9 µM), hits mostly inhibitors; Lassa virus pseudotype entry inhibition, cell reporter; calls by dose curve; tested in HEK293 cells; further: nearly all actives have a fitted effect of over 50% in size
Large screens that a line does not name were inactive. In the library only some 7.8% were active in any assay of this set; here they are far more common.

CCOC(=O)C(C(=O)OCC)c1cc(Br)c2noc3c2c1C(=O)c1ccccc1-3	Marburg entry inh inconclusive, HCV inhibitor inconclusive, HCMV inh -105.9, LASV entry inh 11.2µM
O=C(CCCn1c(=S)[nH]c2cc3c(cc2c1=O)OCO3)N1CCN(c2ccccc2)CC1	HCV inhibitor inconclusive (no result: VACV mCherry inh, Vaccinia Venus)
O=C(NNc1nc(-c2ccc(F)cc2)cs1)c1ccccc1	Marburg entry inh inconclusive, HCV inhibitor inconclusive, HCMV inh -99, LASV entry inh inconclusive
CCN1C(=O)[C@H]2[C@@H](c3ccc(OC)cc3)N3C(=O)CN(CC4CC4)C(=O)[C@@]3(C)[C@H]2C1=O	HCV inhibitor 10µM (no result: Marburg entry inh, LASV entry inh)
CCC(=O)N(CCC(c1ccc(C)cc1)c1ccco1)Cc1ccco1 (centres undefined)	Marburg entry inh inconclusive, HCV inhibitor 11µM, LASV entry inh inconclusive
CC(C)CCNC(=O)Nc1ccc2c(c1)N(C)C(=O)c1ccccc1S2	LASV entry inh inconclusive (no result: HCV inhibitor)
Cc1ccc(C)c(NS(=O)(=O)c2cc(C(=O)NCc3ccncc3)ccc2C)c1	Marburg entry inh inconclusive, HCV inhibitor inconclusive, HCMV inh -69
COc1cccc([C@H]2/C(=C(\O)c3ccc(OC)c(OC)c3)C(=O)C(=O)N2c2cc(C)on2)c1	none (no result: VACV mCherry inh, HCV inhibitor, HCMV inh, Vaccinia Venus, LASV entry inh)
O=C(NCc1ccccc1)C(c1ccc(F)cc1)N(Cc1cccs1)C(=O)c1cnccn1 (centres undefined)	none
CC1(C)O[C@H]2[C@@H](O1)[C@@H](C(=O)Nc1ccccc1O)O[C@@H]1OC(C)(C)O[C@@H]12	none (no result: HCV inhibitor)
O[C@H]1C[C@H](c2ccccc2)N(Cc2cccs2)C[C@@H]1n1cc(-c2ccc(F)cc2)nn1	VACV mCherry inh inconclusive, HCMV inh -64, Vaccinia Venus inconclusive (no result: Marburg entry inh, HCV inhibitor, LASV entry inh)
Cc1ccc(-n2ncc(C(=O)Nc3ccc(Cl)cc3)c2C2CCNCC2)cc1C	VACV mCherry inh inconclusive, Marburg entry inh inconclusive, HCV inhibitor inconclusive, HCMV inh -70, Vaccinia Venus inconclusive, LASV entry inh inconclusive
COc1ccc(C2C(=O)N(C3CCC(C)CC3)CC(=O)N2Cc2ccc(C)cc2)cc1OC (centres undefined)	HCMV inh -64.7 (no result: Marburg entry inh, HCV inhibitor)
CCOC(=O)c1cc(-c2ccc(C)cc2)n(CCC(=O)N2CCN(c3ccccn3)CC2)c1C	VACV mCherry inh inconclusive, Marburg entry inh 21µM, HCV inhibitor inconclusive, Vaccinia Venus inconclusive, LASV entry inh 16µM
CCn1cc(C(=O)NCc2ccncc2)c(=O)c2cc(F)c(N3CCN(C(=O)c4ccco4)CC3)cc21	HCV inhibitor inconclusive
Cc1ccc(-c2nn3c(C)nnc3s2)cc1NC(=O)c1ccc(-c2ccc(Cl)cc2Cl)o1	Marburg entry inh 15µM, HCV inhibitor inconclusive, HCMV inh -74, LASV entry inh inconclusive (no result: VACV mCherry inh, Vaccinia Venus)
CCc1cccc(NC(=O)CCc2nc3cccnc3n2Cc2ccc(OC)cc2)c1	LASV entry inh inconclusive (no result: HCV inhibitor)
CC(=O)Oc1ccc(C(=O)Nc2cccc(-c3nnc(-c4ccco4)o3)c2)cc1	Marburg entry inh 11µM, HCV inhibitor inconclusive, LASV entry inh inconclusive
O=C(O)CN(CC(=O)O)CC1=CC2C(=CC1=O)Oc1cc(O)c(CN(CC(=O)O)CC(=O)O)cc1C21OC(=O)c2ccccc21 (centres undefined)	none (no result: Marburg entry inh, HCV inhibitor, HCMV inh, LASV entry inh)
CCC[C@@H](CN1CCC[C@H]1CN1C(N)=NC[C@H]1C(C)C)N1C[C@@H]([C@H](C)CC)N(CCCC2CCCC2)C1=N	none (no result: Marburg entry inh, LASV entry inh)
CCOC(=O)[C@]12C[C@]3(C)CCN(C(=O)N[C@@H]1c1ccccc1)[C@@H]32	none (no result: VACV mCherry inh, HCV inhibitor, HCMV inh, Vaccinia Venus, LASV entry inh)
CCOC(=O)c1ccc(NC(=O)CSc2nnc(CNC(=O)c3ccc(OC)cc3)n2CC)cc1	Marburg entry inh inconclusive (no result: HCV inhibitor)
COc1ccccc1CNC(=O)CSc1nc2nc(C)c(Cc3ccccc3Cl)c(C)n2n1	none (no result: HCV inhibitor)
CN(C)S(=O)(=O)c1ccc(C(=O)Nc2nc(-c3cc4ccccc4o3)cs2)cc1	Marburg entry inh inconclusive, HCV inhibitor inconclusive, HCMV inh -69.2, LASV entry inh inconclusive (no result: VACV mCherry inh, Vaccinia Venus)
O=c1[nH]cnc2c1ccn2C1OC(CO)C(O)C1O (centres undefined)	VACV mCherry inh inconclusive, HCV inhibitor 1.12µM, HCMV inh -69.3 (no result: Marburg entry inh, LASV entry inh)
Cc1ccc2oc(-c3ccc(Cl)cc3)c(O)c(=O)c2c1	Marburg entry inh inconclusive, HCMV inh -77.4 (no result: HCV inhibitor)
O=C(NC1CCCCC1)c1ccc(-c2cccc([N+](=O)[O-])c2)o1	HCV inhibitor inconclusive, HCMV inh -68.7 (no result: VACV mCherry inh, Marburg entry inh, Vaccinia Venus, LASV entry inh)
CCCn1c(CCCNC(=O)c2ccccc2OC)nc2ccccc21	none (no result: HCV inhibitor)
